Screening results deposited in PubChem BioAssay by several laboratories.
Shown are actives, neighbours in structure and some others; about 6.6% of the full set was active somewhere.
GRIN3A LBD mod: modulators (binders) of human NR3A ligand-binding domain | Tm shift relative to glycine control, % at 25 µM | 340,000 tested, 2.5% active | NR3A LBD differential scanning fluorimetry, Tm shift; 0% = protein alone, 100% = glycine-bound protein;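 active means melting temperature shift of at least 10% of the positive control shift, at one fixed dose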
Mdm2 MdmX PPI: inhibitors of human Mdm2/MdmX interaction | inhibition, % at 8 µM | O15151+Q00987 | AID 485346 | 330,000 tested, 3% active | SaOS-2 split-luciferase Mdm2/MdmX complementation, luminescence;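 active means inhibition of at least 50% at 8 µM in the primary screen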
CSC inhib: blocks cancer stem cells; inhibition, % at 7.5 µM; 300,000 tested, 1.1% active; cancer stem cell-like cells viability, luminescence; in the data active means inhibition above about 75%; inconclusive means no clear call, values can overlap the other calls; tested in HMLE shEcad cells
MPTP inh: blocks calcium-induced mitochondrial swelling. AID 602449. isolated mouse mitochondria, Ca2+ swelling absorbance, 30 min. inhibition, % at 10 µM. 360,000 tested, 1.4% active;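 active means inhibition of 50% or more, scaled per plate between neutral and stimulator controls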;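 further: 0% = DMSO wells given calcium and 100% = 1 mM EGTA wells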
Beta cell apopt: blocks beta cell apoptosis. AID 435005. protection from apoptosis, % (no concentration beside the values). 300,000 tested, 0.8% active. INS-1E cytokine-induced death, ATP luminescence, 48 h; percent of positive-control rescue, neutral wells zero;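 active means Every replicate reaches about 75%, or at least half do and their mean reaches it too, limit read from the data; inconclusive means At least half of replicates reach the limit but their mean does not; inactive means Under half of replicates reach the limit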;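 further: 0% = cytokine-treated negative control wells and 100% = positive control rescue; higher means more ATP so stronger rescue from cytokine killing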
Gli-Sufu antag: Gli-Sufu pathway antagonism. Sufu-KO-LIGHT fibroblasts, Gli luciferase reporter luminescence. inhibition, % at 5 µM. 340,000 tested, 0.74% active. AID 588413;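 active means inhibition above about 55%, limit read from the data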;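 further: 0% = DMSO-treated cells and 100% = wells with medium but no cells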
Mdm2-MdmX conf: confirmation of human Mdm2/MdmX interaction inhibitors; shares compounds with Mdm2 MdmX PPI; Mdm2-MdmX binding, luminescent assay; inhibition, % at 8 µM; 10,000 tested, 55% active; in the data active means inhibition above about 40%
FLuc counter: full-length luciferase inhibition in Mdm2/MdmX counter-screen; shares compounds with Mdm2 MdmX PPI; SaOS-2 full-length luciferase counterscreen, luminescence; inhibition, % at 8 µM; 6,200 tested, 77% active; AID 504607;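 active means mean inhibition at 8 µM reaching about 37%, which flags the compound as non-specific, limit read from the data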;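 further: p53-null SaOS-2 cells with luciferase driven by a doxycycline-inducible promoter; compound on cells about two nights before reading with doxycycline added after day one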
Active calls of the source: *; ? = inconclusive; · = not tested or not shown.

SMILES	GRIN3A LBD mod	Mdm2 MdmX PPI	CSC inhib	MPTP inh	Beta cell apopt	Gli-Sufu antag	Mdm2-MdmX conf	FLuc counter
O=c1cccc2c1c1cc[nH]c3ccc(=O)n2c31	-1.8	72.5*	-11.1	2.6	-5.4	-1.1	67.6*	53.2*
O=C(COc1ccc([N+](=O)[O-])cc1)Nc1nc(-c2ccccn2)cs1	-7.0	75.8*	54.9	-1.6	·	-2.1	81.1*	35.6
CCOC(=O)C1CCCN(C(c2ccccn2)c2c(C)[nH]c3ccccc23)C1 (centres undefined)	-1.0	52.8*	1.3	0.5	-7.8	-11.0	3.7	·
NC(=S)NN=C1c2cc(OCCN3CCOCC3)ccc2-c2ccc(OCCN3CCOCC3)cc21	-1.8	60.1*	37.5	0.0	-0.7	8.3	25.1	·
CCN(CC)CCn1nc2c3c(cccc3c1=O)-c1ccccc1-2	-0.8	82.8*	105.2*	0.2	112.9*	46.8	82.6*	20.4
C=CC(=O)Nc1cccc(Oc2cc(Cl)nc3[nH]ccc23)c1	-11.0	80.4*	·	0.2	-6.2	-13.3	71.7*	42.4*
CCn1c(SCc2ccccc2Cl)nc2nc3c(cc2c1=O)CCCC3	1.0	·	·	3.1	·	12.3	·	·
COc1ccc2nc(C)cc(Nc3ccc(N4CCOCC4)cc3)c2c1	1.1	26.9	·	1.8	·	11.1	·	·
O=C(CSc1nnc(CNc2ccc(F)cc2)o1)c1ccccc1	-1.3	-10.8	-13.7	3.1	-11.4	-14.8	·	·
COc1cc(/C=C2\SC(=Nc3ccc(O)cc3)NC2=O)cc(OC)c1O	12.6*	55.9*	49.5	-1.0	6.2	-2.9	41.2*	81.1*
COc1cccc(NC(=O)CSc2nc3n[nH]c(C)c3c(=N)n2-c2cccc(OC)c2)c1	-2.8	35.4	-1.9	2.7	7.0	0.8	·	·
CCN(CC(=O)Nc1ccc(OC)cc1)C(=O)C1CC(=O)N(Cc2ccccc2)C1 (centres undefined)	·	·	·	-0.3	·	·	·	·
COc1cc(OC)c2c(c1)OC(=O)CC2c1ccc(C)cc1 (centres undefined)	-0.7	6.6	·	-1.5	·	-5.7	·	·
C(=N\Nc1nc2ccccc2[nH]1)/c1cccc2nccnc12	-2.1	73.8*	26.7	1.1	71.6	6.2	64.9*	31.8
C/C(=N\NC(=O)c1ccc(Cl)cc1)c1ccccn1	-3.7	95.5*	98.1*	-0.2	105.4*	79.7*	27.2	·
O=C(Nc1ccncc1)C1CC(=O)N(Cc2ccccc2)C1 (centres undefined)	0.5	·	·	-1.1	·	-1.0	·	·
CC1CCN(S(=O)(=O)c2ccc3nc(N4CCN(c5ccccc5)CC4)ccc3c2)CC1	-0.1	30.1	-3.1	·	5.6	5.4	·	·
COc1ccc(OCc2nc3c4c(ncn3n2)-c2ccccc2CC42CCCC2)cc1	4.4	2.8	·	35.1	4.6	5.4	·	·
COc1cc2c(cc1OC)C(CSc1ccccc1C(=O)O)=NC(C)(C)C2	0.6	22.4	-12.1	0.7	0.8	7.2	·	·
CN1C(=O)/C(=C/c2cccc(Cl)c2)Sc2ccc(C(=O)N3CCCC3)cc21	1.7	73.2*	-9.8	·	5.8	5.5	12.6	·
COc1ccc(-c2cc(-c3cccnc3)c(C#N)c(N)n2)cc1	-0.7	72.7*	7.7	1.9	-1.0	2.0	8.6	·
Cc1ccc(CNC(=O)CN2NS(=O)(=O)c3ccccc3C2=O)cc1	·	·	·	-1.4	·	·	·	·
COc1cc(/C=C/C(=O)/C=C(O)/C=C/c2ccc(O)c(OC)c2)ccc1O	26.8*	65.8*	3.5	5.1	2.9	10.7	18.8	·
CCOc1ccccc1CNC(=O)c1cc2oc3ccccc3c2n1CC	-6.1	93.0*	48.8	0.7	5.9	13.3	89.2*	25.6
CN1CCN(C(=O)c2ccc3c(c2)N(Cc2cccc(Cl)c2)C(=O)c2ccccc2S3(=O)=O)CC1	0.7	7.1	12.8	0.6	0.7	-8.0	·	·
SMILES	GRIN3A LBD mod	Mdm2 MdmX PPI	CSC inhib	MPTP inh	Beta cell apopt	Gli-Sufu antag	Mdm2-MdmX conf	FLuc counter
O=C(Nc1c(Cl)cccc1Cl)Oc1cccc2cccnc12	·	·	·	-3.0	·	·	·	·
Cc1oc(-c2ccc(Cl)cc2)nc1CN1CCC(C(=O)N2CCc3ccccc3C2)CC1	1.0	51.6*	17.1	9.5	2.0	7.1	37.2	58.5*
CC(CCc1ccc(O)cc1)NCCC(c1ccccc1)c1ccccc1 (centres undefined)	-1.2	51.3*	-16.9	8.4	-11.1	18.4	28.6	·
CCOC(=O)c1sc(NC(=O)Cc2ccc(F)cc2)nc1C	0.9	16.0	45.0	-4.9	14.3	-0.4	·	·
COc1ccc(CNC(=O)Cn2ncn3cccc3c2=O)cc1	·	18.0	·	·	2.3	·	·	·
O=C1NC(=S)N/C1=C/c1cc2c(cc1[N+](=O)[O-])OCO2	-2.3	54.6*	7.4	-1.6	-9.1	28.6	29.2	·
COC(=O)NC(=C(Cl)Cl)S(=O)(=O)c1ccccc1	-6.9	54.6*	21.0	0.7	·	·	15.3	·
C=C(C)COc1ccc(-c2n[nH]c(C)c2-c2ccc(Br)cc2)c(O)c1	32.2*	86.0*	101.3*	7.2	-2.1	-4.3	56.5*	50.8*
O=C(NCc1ccccc1)C(C1CC1)n1c(=O)c(-c2ccco2)nc2ccccc21 (centres undefined)	·	·	·	1.6	·	·	·	·
COc1cc2sc(-c3ccccc3OC)c(-c3ccc(OCCN4CCOCC4)cc3)c2cc1OC	6.0	60.5*	·	-2.0	·	4.9	9.3	·
Cc1ccc(Cn2c(=N)n(CC(O)COc3ccccc3)c3ccccc32)cc1 (centres undefined)	-0.8	68.9*	8.5	2.9	66.0	16.4	76.3*	62.2*
COc1ccc(-c2nc3ccccc3c(C(=O)Nc3ccc(S(=O)(=O)Nc4cc(C)on4)cc3)c2C)cc1	-2.8	76.4*	32.9	-1.8	3.4	5.6	56.1*	53.4*
O=C(COC(=O)c1nc(Cl)c(Cl)c(Cl)c1Cl)NCc1ccccc1	-1.6	54.3*	·	0.2	·	2.2	31.6	·
CC(=O)NCc1ccc(S(=O)(=O)N2CCN(S(=O)(=O)c3ccc4ccccc4c3)CC2)cc1	2.1	62.5*	·	0.7	·	3.6	34.0	·
